In PubChem BioAssay (Tox21) one finds Potency and max activation data, which are given here for ten molecules.

Values without a mark were called inactive. Records with an inconclusive call do not appear. The source made the active and inactive calls. The call rests on the fitted dose curve; in most records, active means well fitted curve in the direction sought with a large enough effect in the repeat runs; inconclusive means weak or mixed curves; inactive means no such curve, though single readings can be large; an effect the other way counts as inactive or inconclusive.

Test [1] in a line: Caspase-3/7 induction in HepG2 cells by small molecules, qHTS assay (AID 1346978). Further: on the % scale 0 is the no-effect control and ±100 the full control effect; nearly all actives have a fitted effect of over 15% in size. In outline: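 Wild-type HepG2 cells, 2,000/well, settled 5 hr at 37 C and 5% CO2, then compound-treated for 17 hr; caspase-3/7 activity read by luminescent Caspase-Glo 3/7 after 30 min at room temperature.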
On the technique in general: Quantitative high-throughput screening tests each substance at several concentrations.

A short description of test [2]: Caspase-3/7 induction in CHO-K1 cells by small molecules, qHTS cell viability counter screen (AID 1346979). Further: nearly all actives have a fitted effect of over 35% in size. Further: potency means the concentration at half of the fitted maximal effect. The procedure, abridged:
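Wild-type CHO-K1 cells (1,500/well) treated with compound after 5 h plating; after 16 h at 37C, viability read as CellTiter-Fluor fluorescence following 1 h reagent incubation, in the same wells as the caspase read.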

The nature of test [3]: Caspase-3/7 induction in CHO-K1 cells by small molecules, qHTS assay (AID 1346980). Further: on the % scale 0 is the no-effect control and ±100 the full control effect; nearly all actives have a fitted effect of over 15% in size. In outline:
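Wild-type CHO-K1 cells exposed to compounds for 17hr at 37 C, 5% CO2. Caspase-3/7 activity then measured by Caspase-Glo 3/7 luminescence after 30min at room temperature.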

The target of test [4] is Nuclear receptor subfamily 1 group I member 2 (Homo sapiens) (UniProt O75469). The experiment in a line: Human pregnane X receptor (PXR) small molecule agonists, qHTS assay (AID 1346982). Further: nearly all actives have a fitted effect of over 35% in size. Further: potency means the concentration at half of the fitted maximal effect. On activation: on the % scale 0 is the no-effect control and ±100 the full control effect. The procedure, abridged: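 HepG2 PXR-Luc reporter line, 5% charcoal-stripped FBS; 5 hr pre-incubation, compound (DMSO) 24 hr at 37 C/5% CO2; ONE-Glo 30 min RT; luminescence read-out.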
Chain of Nuclear receptor subfamily 1 group I member 2 (Homo sapiens) (O75469 whole entry, looked up): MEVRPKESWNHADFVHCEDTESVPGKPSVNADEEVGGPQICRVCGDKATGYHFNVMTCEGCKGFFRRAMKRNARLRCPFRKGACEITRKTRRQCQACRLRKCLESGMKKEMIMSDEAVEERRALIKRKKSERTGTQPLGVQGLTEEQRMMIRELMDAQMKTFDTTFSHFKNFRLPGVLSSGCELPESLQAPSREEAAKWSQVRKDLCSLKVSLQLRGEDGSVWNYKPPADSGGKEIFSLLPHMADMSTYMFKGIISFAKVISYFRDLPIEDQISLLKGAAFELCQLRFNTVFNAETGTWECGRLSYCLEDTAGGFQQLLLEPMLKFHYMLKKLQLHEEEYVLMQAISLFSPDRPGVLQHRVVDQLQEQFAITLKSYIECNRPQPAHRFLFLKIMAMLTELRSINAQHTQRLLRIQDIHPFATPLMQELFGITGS

Test [5] addresses Cytochrome P450 2D6 (Homo sapiens) (UniProt P10635). The test can be described thus: Cytochrome P450 Family 2 Subfamily D Member 6 (CYP2D6) small molecule antagonists: luciferase reporter qHTS assay (AID 1671196). Further: nearly all actives have a fitted effect of over 50% in size. Further: potency means the concentration at half of the fitted maximal effect. In outline: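 Luminogenic proluciferin substrate, CYP2D6 enzyme; 10 min RT preincubation with compound, NADPH regeneration system added, 1 h RT. Stop/detection reagent, 20 min RT, luminescence read (RLU). Signal proportional to CYP activity.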

Test [6] concerns the target Cytochrome P450 2C9 (Homo sapiens) (UniProt P11712). The experiment in a line: Cytochrome P450 Family 2 Subfamily C Member 9 (CYP2C9) small molecule antagonists: luciferase reporter qHTS assay (AID 1671198). Further: nearly all actives have a fitted effect of over 50% in size. Further: potency means the concentration at half of the fitted maximal effect. The procedure, abridged: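 P450-Glo proluciferin substrate with CYP2C9 enzyme; 10 min RT preincubation, then NADPH regeneration 1 h at 37C; luciferin detection reagent 20 min RT, luminescence in relative luminescence units.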
(Reporter assays use an easily measured gene product as a stand-in for the process of interest.)

Test [7] has as its target Cytochrome P450 1A2 (Homo sapiens) (UniProt P05177). The experiment in a line: Cytochrome P450 Family 1 Subfamily A Member 2 (CYP1A2) small molecule antagonists: luciferase reporter qHTS assay (AID 1671199). Further: nearly all actives have a fitted effect of over 50% in size. Further: potency means the concentration at half of the fitted maximal effect. In outline: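 Luminescence readout (relative luminescence units) after luciferin detection reagent, 20 min RT. Preceded by 1 h room-temperature CYP1A2 reaction with NADPH regeneration solution following 10 min compound preincubation with enzyme and proluciferin substrate. Furafylline positive control.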

The target in test [8] is Voltage-gated inwardly rectifying potassium channel KCNH2 (Homo sapiens) (UniProt Q12809). The experiment in a line: Human Ether-a-go-go-Related Gene (hERG) channel small molecule antagonists: fluorescence cell-based qHTS assay (AID 1671200). Further: nearly all actives have a fitted effect of over 50% in size. Further: potency means the concentration at half of the fitted maximal effect. In outline: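 hERG-U2OS cells plated overnight at 37 C, loaded with FluxOR II dye 1 h at RT in dark; after 10 min, thallium stimulus added. Fluorescence (480/540 nm) read kinetically for 2 min at 1 s intervals.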
Chain of Voltage-gated inwardly rectifying potassium channel KCNH2 (Homo sapiens) (Q12809 whole entry, looked up): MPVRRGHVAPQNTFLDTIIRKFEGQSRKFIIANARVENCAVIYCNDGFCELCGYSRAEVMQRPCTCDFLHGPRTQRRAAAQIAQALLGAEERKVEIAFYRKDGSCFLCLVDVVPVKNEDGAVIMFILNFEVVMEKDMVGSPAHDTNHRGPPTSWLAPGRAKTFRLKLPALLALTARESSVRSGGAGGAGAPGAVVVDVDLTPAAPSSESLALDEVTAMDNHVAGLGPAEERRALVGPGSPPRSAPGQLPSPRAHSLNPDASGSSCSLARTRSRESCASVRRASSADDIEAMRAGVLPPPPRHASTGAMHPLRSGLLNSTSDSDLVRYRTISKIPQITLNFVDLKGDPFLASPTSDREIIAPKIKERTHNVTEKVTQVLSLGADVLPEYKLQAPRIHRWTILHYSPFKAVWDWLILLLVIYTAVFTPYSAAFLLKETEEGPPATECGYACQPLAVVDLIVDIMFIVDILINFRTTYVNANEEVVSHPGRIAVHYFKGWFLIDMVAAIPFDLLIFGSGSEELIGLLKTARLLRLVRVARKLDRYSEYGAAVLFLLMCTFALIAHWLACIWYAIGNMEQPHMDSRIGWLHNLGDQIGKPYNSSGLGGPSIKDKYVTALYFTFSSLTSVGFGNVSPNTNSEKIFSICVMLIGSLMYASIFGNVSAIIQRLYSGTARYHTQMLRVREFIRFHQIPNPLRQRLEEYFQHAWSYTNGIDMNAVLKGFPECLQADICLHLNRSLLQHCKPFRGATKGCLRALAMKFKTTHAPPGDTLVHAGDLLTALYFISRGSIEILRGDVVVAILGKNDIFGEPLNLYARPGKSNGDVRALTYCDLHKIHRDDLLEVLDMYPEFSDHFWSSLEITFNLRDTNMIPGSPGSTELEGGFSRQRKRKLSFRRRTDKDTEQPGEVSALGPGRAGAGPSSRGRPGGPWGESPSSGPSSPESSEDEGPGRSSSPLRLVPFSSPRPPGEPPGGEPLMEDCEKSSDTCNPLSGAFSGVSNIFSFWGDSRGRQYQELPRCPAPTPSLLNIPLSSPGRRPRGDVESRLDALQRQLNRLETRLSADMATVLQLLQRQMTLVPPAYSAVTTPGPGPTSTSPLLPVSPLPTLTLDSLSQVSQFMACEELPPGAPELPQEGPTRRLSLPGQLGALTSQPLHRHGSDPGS
Background: The hERG channel carries a current that helps repolarise heart muscle cells.

The target in test [9] is Cytochrome P450 3A4 (Homo sapiens) (UniProt P08684). The test can be described thus: Cytochrome P450 Family 3 Subfamily A Member 4 (CYP3A4) small molecule antagonists: luciferase reporter qHTS assay (AID 1671201). Further: nearly all actives have a fitted effect of over 50% in size. Further: potency means the concentration at half of the fitted maximal effect. In outline:
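P450-Glo CYP3A4 luminescent assay: compounds preincubated 10 min at room temperature with enzyme and proluciferin substrate, NADPH regeneration added, 1 h room-temperature reaction, stopped with luciferin detection reagent; luminescence read after 20 min. Ketoconazole positive control.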

A short description of test [10]: Caspase-3/7 induction in HepG2 cells by small molecules, qHTS cell viability counter screen (AID 1346981). Further: series mostly up to about 92 µM; on the % scale 0 is the no-effect control and ±100 the full control effect; nearly all actives have a fitted effect of over 30% in size. The procedure, abridged:
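Fluorescence read-out of live-cell protease activity (CellTiter-Fluor) after 1 hr with reagent. This was measured in the same wells as the caspase-3/7 luminescence, on HepG2 cells exposed to DMSO-dissolved compounds for 16 hr at 37 C.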

For test [11], the target named is Cytochrome P450 2C19 (Homo sapiens) (UniProt P33261). The test can be described thus: Cytochrome P450 Family 2 Subfamily C Member 19 (CYP2C19) small molecule antagonists: luciferase reporter qHTS assay (AID 1671197). Further: nearly all actives have a fitted effect of over 65% in size. Further: potency means the concentration at half of the fitted maximal effect. The procedure, abridged:
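Light output is proportional to CYP2C19 activity: proluciferin substrate is converted to luciferin, then detected by a luciferin detection reagent that also stops the 1 h, 37C NADPH-driven reaction. Ketoconazole serves as positive control.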

Test [12] has as its target Nuclear receptor subfamily 1 group I member 2 (Rattus norvegicus) (UniProt Q9R1A7). The test can be described thus: Rat pregnane X receptor (rPXR) activation by small molecules, qHTS assay (AID 1346983). Further: on the % scale 0 is the no-effect control and ±100 the full control effect; nearly all actives have a fitted effect of over 20% in size. Conditions: rPXR luciferase reporter cells, One-Glo luminescence, 24 h; max activation: active compounds read high. In outline: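 Cell-based rPXR activation assay: rPXR cells, 2,000 per well, rested 5hr at 37 C, then exposed to compounds in DMSO for 24 hr at 37 C. Luciferase activity read by One-Glo luminescence after 30 min at room temperature.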

The target of test [13] is Nuclear receptor subfamily 1 group I member 2 (Homo sapiens) (UniProt O75469). The experiment in a line: CYP3A4 induction through human pregnane X receptor (PXR) by small molecules, qHTS assay (AID 1346984). Further: on the % scale 0 is the no-effect control and ±100 the full control effect; nearly all actives have a fitted effect of over 40% in size. In outline: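 HepG2-derived DPX-2 line carrying PXR plus a CYP3A4-promoter luciferase reporter; cells plated 5 hr, compound-exposed 24 hr at 37C. CYP3A4 activity probed with 3uM (final) Luciferin-IPA for 3hr, then luciferase read after One-Glo.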

Test [14] has the same target. The test can be described thus: Human pregnane X receptor (PXR) activation by small molecules, qHTS assay (AID 1346985). Further: on the % scale 0 is the no-effect control and ±100 the full control effect; nearly all actives have a fitted effect of over 40% in size. In outline: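 DPX-2 cells (HepG2 co-transfected with a PXR response element and a CYP3A4-promoter luciferase construct) were seeded at 2,000 per well, rested 5 hr at 37C, then exposed to DMSO-dissolved compounds for 24 hr. Activation was read as luciferase luminescence.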

Test [15] in a line: Human pregnane X receptor (PXR) small molecule agonists, qHTS cell viability counter screen (AID 1346977). In outline: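 PXR-Luc HepG2 cells (2,000/well, 5% charcoal-stripped FBS) preincubated 5 hr, then exposed to compounds 24 hr at 37 C. Viability read in the same wells by CellTiter-Fluor fluorescence, reagent added at 23 hr, 1 hr incubation.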

Chain of Cytochrome P450 2D6 (Homo sapiens) (P10635 whole entry, looked up): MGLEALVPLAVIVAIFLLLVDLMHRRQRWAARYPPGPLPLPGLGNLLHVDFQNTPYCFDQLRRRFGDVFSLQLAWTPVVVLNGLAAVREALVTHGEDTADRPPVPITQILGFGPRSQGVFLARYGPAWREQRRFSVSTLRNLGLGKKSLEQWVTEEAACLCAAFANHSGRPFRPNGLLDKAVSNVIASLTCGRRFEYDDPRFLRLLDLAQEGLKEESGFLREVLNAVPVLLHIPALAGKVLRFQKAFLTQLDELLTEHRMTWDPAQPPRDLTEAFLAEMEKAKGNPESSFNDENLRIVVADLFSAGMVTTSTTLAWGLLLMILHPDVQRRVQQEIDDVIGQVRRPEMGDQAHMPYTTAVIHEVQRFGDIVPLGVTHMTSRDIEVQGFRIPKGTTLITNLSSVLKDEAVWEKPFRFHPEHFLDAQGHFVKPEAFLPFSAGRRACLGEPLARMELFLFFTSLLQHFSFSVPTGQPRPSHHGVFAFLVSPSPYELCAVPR
Chain of Cytochrome P450 3A4 (Homo sapiens) (P08684 whole entry, looked up): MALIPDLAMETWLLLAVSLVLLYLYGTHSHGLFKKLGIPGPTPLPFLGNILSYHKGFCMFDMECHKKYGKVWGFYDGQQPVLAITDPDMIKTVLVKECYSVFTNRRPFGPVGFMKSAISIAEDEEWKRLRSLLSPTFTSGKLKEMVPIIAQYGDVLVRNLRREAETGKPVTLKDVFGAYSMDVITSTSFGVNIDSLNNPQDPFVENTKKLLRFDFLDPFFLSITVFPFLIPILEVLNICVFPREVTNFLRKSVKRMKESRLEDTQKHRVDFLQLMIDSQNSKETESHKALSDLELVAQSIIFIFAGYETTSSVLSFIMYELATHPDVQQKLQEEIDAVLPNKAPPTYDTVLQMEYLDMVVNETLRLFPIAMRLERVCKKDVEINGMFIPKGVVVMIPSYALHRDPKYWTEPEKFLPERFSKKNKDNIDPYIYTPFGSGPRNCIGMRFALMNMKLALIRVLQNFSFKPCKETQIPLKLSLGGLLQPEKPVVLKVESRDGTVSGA
Chain of Cytochrome P450 2C9 (Homo sapiens) (P11712 whole entry, looked up): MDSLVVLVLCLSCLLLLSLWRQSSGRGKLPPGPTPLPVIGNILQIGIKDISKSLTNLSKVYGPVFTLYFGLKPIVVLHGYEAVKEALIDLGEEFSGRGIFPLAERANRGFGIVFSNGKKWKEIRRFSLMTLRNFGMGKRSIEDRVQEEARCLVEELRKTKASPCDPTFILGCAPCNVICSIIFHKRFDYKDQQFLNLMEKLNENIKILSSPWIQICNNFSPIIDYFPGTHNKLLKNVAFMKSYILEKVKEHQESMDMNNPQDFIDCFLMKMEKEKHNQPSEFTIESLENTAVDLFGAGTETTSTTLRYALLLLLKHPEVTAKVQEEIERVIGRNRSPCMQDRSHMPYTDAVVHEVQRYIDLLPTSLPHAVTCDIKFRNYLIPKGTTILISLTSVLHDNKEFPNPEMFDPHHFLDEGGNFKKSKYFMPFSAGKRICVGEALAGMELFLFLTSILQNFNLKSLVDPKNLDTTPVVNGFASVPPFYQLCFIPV
Chain of Cytochrome P450 2C19 (Homo sapiens) (P33261 whole entry, looked up): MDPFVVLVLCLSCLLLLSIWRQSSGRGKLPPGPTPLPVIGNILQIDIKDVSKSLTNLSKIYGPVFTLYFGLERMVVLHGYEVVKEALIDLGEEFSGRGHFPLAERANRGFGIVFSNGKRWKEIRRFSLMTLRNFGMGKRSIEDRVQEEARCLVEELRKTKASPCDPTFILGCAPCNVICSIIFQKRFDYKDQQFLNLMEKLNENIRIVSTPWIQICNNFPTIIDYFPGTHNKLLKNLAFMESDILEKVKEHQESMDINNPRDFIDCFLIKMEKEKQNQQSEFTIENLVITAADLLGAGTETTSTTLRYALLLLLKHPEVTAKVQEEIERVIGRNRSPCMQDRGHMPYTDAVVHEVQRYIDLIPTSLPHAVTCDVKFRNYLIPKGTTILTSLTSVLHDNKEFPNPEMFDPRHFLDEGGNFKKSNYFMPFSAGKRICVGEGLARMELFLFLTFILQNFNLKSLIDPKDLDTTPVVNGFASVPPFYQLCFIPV
Chain of Cytochrome P450 1A2 (Homo sapiens) (P05177 whole entry, looked up): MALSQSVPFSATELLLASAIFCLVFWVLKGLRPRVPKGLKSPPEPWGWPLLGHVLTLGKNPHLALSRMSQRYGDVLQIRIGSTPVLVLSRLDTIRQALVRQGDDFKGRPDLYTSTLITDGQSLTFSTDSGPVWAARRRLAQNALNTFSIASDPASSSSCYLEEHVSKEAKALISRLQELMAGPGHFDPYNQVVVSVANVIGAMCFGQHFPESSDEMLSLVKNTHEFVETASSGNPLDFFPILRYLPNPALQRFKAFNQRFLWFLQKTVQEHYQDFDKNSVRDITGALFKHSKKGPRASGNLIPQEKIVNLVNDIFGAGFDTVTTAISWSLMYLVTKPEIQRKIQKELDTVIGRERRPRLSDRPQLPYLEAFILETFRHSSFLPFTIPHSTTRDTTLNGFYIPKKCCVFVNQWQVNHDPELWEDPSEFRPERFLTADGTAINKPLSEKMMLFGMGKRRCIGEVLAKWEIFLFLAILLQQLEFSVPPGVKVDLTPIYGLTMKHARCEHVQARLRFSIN
Chain of Nuclear receptor subfamily 1 group I member 2 (Rattus norvegicus) (Q9R1A7 whole entry, looked up): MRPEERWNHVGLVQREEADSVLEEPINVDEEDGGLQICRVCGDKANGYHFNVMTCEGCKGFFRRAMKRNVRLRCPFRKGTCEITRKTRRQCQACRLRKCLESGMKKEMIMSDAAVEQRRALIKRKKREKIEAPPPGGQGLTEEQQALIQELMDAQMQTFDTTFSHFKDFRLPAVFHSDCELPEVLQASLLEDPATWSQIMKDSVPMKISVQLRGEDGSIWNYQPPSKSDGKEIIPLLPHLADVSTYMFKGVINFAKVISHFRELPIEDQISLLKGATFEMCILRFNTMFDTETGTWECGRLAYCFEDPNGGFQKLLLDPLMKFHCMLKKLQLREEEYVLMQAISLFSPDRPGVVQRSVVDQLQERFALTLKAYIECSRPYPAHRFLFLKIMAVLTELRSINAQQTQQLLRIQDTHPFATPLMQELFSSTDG

Take `O=C(Nc1cccc2c(=O)cc(-c3nn[nH]n3)oc12)c1ccc(OCCCCc2ccccc2)cc1`: the Potency entry in test [1], in [2], in test [3], in [4], in [5] and in [7] was “inactive” throughout. Besides, the Potency result in test [8] and in test [9] was “inactive” throughout. In addition, the Potency in test [6] is 7.76 µM (active).
For `O=C1NCCN1CCO`, the Potency entry in [1], in [2], in test [3], in test [10], in test [4] and in [5] was “inactive” each time. For the same molecule, the Potency result in [11], in [6], in test [7], in test [8] and in test [9] was “inactive” in each case.
Turning to `CCN(CC)CCNC(=O)COc1ccc(OC)cc1`, the Potency entry in test [1], in [2], in test [3], in test [10], in test [4] and in test [13] was “inactive” throughout. Moreover, the Potency result in test [14], in test [6], in test [7], in [8] and in test [9] was “inactive” in each case. In test [12], the max activation is 6.52%.
`C[C@@H]1CN(CCCn2c3ccccc3c3ccccc32)C[C@H](C)N1`: the Potency in test [15] was 29.8 µM (active); in [2], 29.8 µM (active); in test [5], 0.389 µM (active); in test [8], 6.01 µM (active). Moreover, the Potency entry in [4], in [11] and in test [6] was “inactive” each time. Also, the max activation in test [12] was -9.24%.
Take `CN1CCCC(CC2c3ccccc3Sc3ccccc32)C1` (stereo not drawn): in [15], the Potency was 29.8 µM (active). For the same molecule, the Potency result in [3], in test [10], in test [4], in test [14], in [6] and in [7] was “inactive” throughout. Moreover, the Potency entry in [9] was “inactive”. Also, in test [12], the max activation was -1.72%.
On to `CC(=O)Nc1ccc(C)cc1C`, for which the Potency result in test [1], in [2], in test [3], in test [10], in test [4] and in test [5] was “inactive” in each case. Also, the Potency result in [6], in [7], in test [8] and in test [9] was “inactive” each time.
For the molecule `COC(=O)c1nc(Cl)c(Cl)nc1N`, the Potency entry in test [1], in test [3], in [5], in [11], in [6] and in test [8] was “inactive” throughout. Moreover, the Potency entry in test [9] was “inactive”. Further, the Potency in test [2] is 8.41 µM (active); in test [4], 10.6 µM (active); in [7], 4.36 µM (active).
For the molecule `OC(CCN1CCCC1)(c1ccccc1)C1CCCCC1` (stereo not drawn), the Potency entry in test [1], in [2], in test [3] and in test [10] was “inactive” in each case.
As to `O=c1cc(-c2ccccc2)oc2ccc3ccccc3c12`, the Potency entry in test [1], in test [3] and in test [8] was “inactive” throughout. Moreover, the Potency is 54.5 µM (active) in [2]; 2.43 µM (active) in test [4]; 5.64 µM (active) in test [5]; 3.56 µM (active) in test [11]; 3.17 µM (active) in test [6]; 5.64 µM (active) in test [7]. In addition, the Potency in [9] was 17.8 µM (active).
With `CCCCOc1ccc(OCCCN2CCOCC2)cc1`, the Potency result in test [1], in test [2], in test [10], in test [13], in [14] and in test [7] was “inactive” in each case. Further, the Potency entry in test [9] is “inactive”. Also, the Potency in test [4] is 21.1 µM (active); in [5] it was 27.5 µM (active). In [12], the max activation is -1.82%.
